# Measured values from PubChem BioAssay (Tox21).
# Active and inactive are the calls of the source. Calls come from the whole dose curve.
# Test: G protein-coupled receptor (GPCR) small molecule agonists, calcium flux assay: HEK293 wild type cell line counter screen (AID 1920065)
# Details: HEK293 WT calcium flux, fluorescence, agonist mode; series mostly up to 57.6 µM; activation: at the top concentration
# Excerpt: U.S. Tox21 Program National Center for Advancing Translational Sciences [NCATS] Division of Preclinical Innovation [DPI] U.S. Environmental Protection Agency [EPA] National Institutes of Environmental Health Sciences [NIEHS] National Toxicology Program [NTP] U.S. Food and Drug Administration [FDA] Assay overview: The increased intracellular calcium release that occurred upon G protein-coupled receptor (GPCR) activation led to the frequent use of calcium flux assays to detect GPCR activation. For the purpose of studying and screening compounds that may activate GPCR, receptor-overexpressing models were typically generated using Hek293 wild-type (WT) cells. In order to eliminate the compounds that may have induced calcium release for non-specific activation, a counter-assay utilizing calcium flux on Hek293 WT cells was performed. The data were formulated in order to serve as a control for any calcium flux detection utilizing Hek293 cells with either GPCR overexpression or gene modification. The procurement of Hek293 WT cells from ATCC. Fluorescence intensity can be utilized to determine the activation of the compound in a calcium flux assay. As a counter control, this cell line was utilized to screen the Tox21 10K compound library.
# Assay Protocol Summary: Hek293 cells were dispensed at 1500cells/4uL/well in 1536-well black wall/clear bottom plates using a multidrop dispenser. After the assay plates were incubated at a 37 C/5% CO2 incubator for 18 hours, 4 uL of Calcium Dye Solution was added to each well. The plates were incubated at 37 C for 1 hour. For agonist mode, 23 nL of compounds dissolved in DMSO, positive control (ATP) or DMSO only was transferred to the assay plate by a pin tool station. The fluorescence intensity in the plates was measured using FDSS 7000EX kinetic plate reader with a filter set of Ex/Em=480/540 for 3 min at 1 sec intervals. Each test compound was measured at 15 concentrations and in triplicates.
# % is set by controls: 0 for no effect and ±100 for the full control effect.
row,Structure (SMILES),activation
1,CC(=O)[C@H]1CC[C@H]2[C@@H]3C=CC4=CC(=O)CC[C@@]4(C)[C@@H]3CC[C@]12C,-1.66% [at 26.5 µM] (inactive)
2,CCCCCCCC/C=C\CCCCCCCCOCCO,0.103% (inactive)
3,CCOCC(O)COc1ccc(NC(=O)CC[S+](C)C)cc1 (stereo not given),2.59% [at 26.5 µM] (inactive)
4,O=C(O)c1cc(Cl)cc(Cl)c1,-0.582% (inactive)
5,NC(=O)C(=O)N/N=C/c1ccc([N+](=O)[O-])o1,0.0093% [at 26.5 µM] (inactive)
6,Clc1cccnc1,1.58% (inactive)
7,CC(C)(O)c1ccccc1CC[C@@H](SCC1(CC(=O)O)CC1)c1cccc(/C=C/c2ccc3ccc(Cl)cc3n2)c1,-0.0524% [at 26.5 µM] (inactive)
8,COc1ccccc1OCC(O)COC(N)=O (stereo not given),-0.378% [at 26.5 µM] (inactive)
9,CN(C)CCCOC1(Cc2ccccc2)CCCCCC1,1.16% [at 26.5 µM] (inactive)
10,CCCCCCCCCCCCOC(=O)c1ccc(O)cc1,0.0067% (inactive)
11,CCOC(C)=O,-0.199% (inactive)
12,CC(=O)OC1CCCCC1C(C)(C)C (stereo not given),0.904% (inactive)
13,C/C=C(/C(=C/C)c1ccc(O)cc1)c1ccc(O)cc1,0.0773% [at 26.5 µM] (inactive)
14,COc1ccc(CN(CCN(C)C)c2ncccn2)cc1,0.296% [at 26.5 µM] (inactive)
15,CCOC(=O)CC(CC(=O)OCC)(OC(C)=O)C(=O)OCC,0.15% (inactive)
16,CC(C)(C)NCC(O)COc1ccc(NC(=O)NC2CCCCC2)cc1 (stereo not given),-0.0826% [at 26.5 µM] (inactive)
17,COC(=O)CS,1.12% (inactive)
18,CCOC(=O)C(=O)c1csc(NC=O)n1,-0.0267% [at 26.5 µM] (inactive)
19,Cc1cc(O)c(C(C)(C)C)cc1Sc1cc(C(C)(C)C)c(O)cc1C,1.51% (inactive)
20,Nc1cnn([C@@H]2O[C@H](CO)[C@@H](O)[C@H]2O)c(=O)n1,-0.222% (inactive)

row,Structure (SMILES),activation
1,COc1ccc(NS(=O)(=O)c2ccc(N)cc2)nn1,-0.409% [at 26.5 µM] (inactive)
2,OCC(O)[C@@H](O)[C@H](O)[C@H](O)CO[C@H]1O[C@H](CO)[C@@H](O)[C@H](O)[C@H]1O (stereo not given in full),0.578% (inactive)
3,C1CCN(CN2CCCCC2)CC1,0.782% (inactive)
4,O=C(c1ccco1)N1CCNCC1,-0.3% [at 26.5 µM] (inactive)
5,COc1cc2c(N3CCN(C(=O)Nc4ccc(OC(C)C)cc4)CC3)ncnc2cc1OCCCN1CCCCC1,0.131% [at 26.5 µM] (inactive)
6,Cc1ccc(O)cn1,0.216% (inactive)
7,Cc1[nH]c(=O)c(C#N)cc1-c1ccc2nccn2c1,0.182% [at 26.5 µM] (inactive)
8,COc1ccc(OC)c(N=Nc2c(O)ccc3ccccc23)c1,-1.42% (inactive)
9,O=Cc1cccc(Br)c1,0.122% (inactive)
10,Oc1ccc(C2CNCCc3c2cc(O)c(O)c3Cl)cc1 (stereo not given),0.973% [at 26.5 µM] (inactive)
11,N=C(N)c1ccc(OCCCOc2ccc(C(=N)N)cc2)cc1,-0.578% [at 26.5 µM] (inactive)
12,COc1ccccc1N1CCN(CCCNc2cc(=O)n(C)c(=O)n2C)CC1,-0.332% [at 26.5 µM] (inactive)
13,CN(CCOc1ccc(NS(C)(=O)=O)cc1)CCc1ccc(NS(C)(=O)=O)cc1,0.072% [at 26.5 µM] (inactive)
14,CC(=O)Nc1ccc(N)cc1,0.211% (inactive)
15,O=C1CCCC(=O)C1,0.192% (inactive)
16,O=C(/C=C/c1ccc(O)c(O)c1)O[C@@H]1C[C@](O)(C(=O)O)C[C@@H](O)[C@H]1O,-0.151% (inactive)
17,CCOC(=O)[C@H](CCc1ccccc1)N[C@@H](C)C(=O)N1[C@H](C(=O)O)C[C@@H]2CCC[C@@H]21,0.0696% [at 26.5 µM] (inactive)
18,Cn1cccc1,0.604% (inactive)
19,CCN(CC)C(=O)N1CCN(C)CC1,-0.359% [at 26.5 µM] (inactive)
20,CC(C)(C)c1cc(C=O)cc(C(C)(C)C)c1O,0.903% [at 26.5 µM] (inactive)
